# From PubChem
# EPAC2 antag: Validation qHTS for antagonist of cAMP-regulated guanine nucleotide exchange factor 4 (EPAC2) | EPAC2 Rap1B BODIPY-GDP exchange, fluorescence | AID 1645886, 2021 | Potency, µM (titrated, usually from 112 µM), for the others: at the top dose activity, negative = inhibition, hits mostly inhibitors | Rap guanine nucleotide exchange factor 4 (Homo sapiens), Q8WZA2 | actives 1.7% (n = 16,000);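 further: 100% = activation by cAMP agonist control; nearly all actives have a fitted effect of over 40% in size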
#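 Normalized against a 6.5 mM cAMP agonist control, compounds were tested on 100 nM EPAC2 exchanging Rap1B-bound BODIPY-GDP (250 nM) for 50 uM GDP. Fluorescence drop (ex 480, em 540 nm) was tracked at room temperature over 30 min at 5-min intervals.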
# EPAC1 agonist: Validation qHTS for agonist of cAMP-regulated guanine nucleotide exchange factor 3 (EPAC1); Potency, µM, for the others: max response, positive = active, actives largely listed as activators; EPAC1 Rap1b BODIPY-GDP exchange, fluorescence; actives 1% (n = 16,000); Rap guanine nucleotide exchange factor 3 (Homo sapiens), O95398; further: nearly all actives have a fitted effect of over 70% in size
# Numbers without * were called inactive; i = inactive; ? = inconclusive; ! = a repeat was not active; [ ] = dose if it differs, or a comment. A selection: hits, their analogues and other compounds. The true share with any hit is near 2.9%. The call rests on the fitted dose curve; in most records, active means well fitted curve in the direction sought with a large enough effect; inconclusive means small, poorly fitted or top-dose-only effect, or another doubt; inactive means no such curve, though single readings can be large; an effect the other way counts as inactive or inconclusive. Unless noted, on the % scale 0 is the no-effect control and ±100 the full control effect; potency means the concentration at half of the fitted maximal effect.
SMILES,EPAC2 antag,EPAC1 agonist
CCCCCC1C(=O)O[C@H](C)[C@@H](NC(=O)c2cccc(NC=O)c2O)C(=O)OC(C)C1OC(=O)CC(C)C (some centres undefined),56µM*,-195%
Oc1cc(Cl)ccc1Oc1ccc(Cl)cc1Cl,11µM*!,?
CC1=NCCc2c1[nH]c1cc(O)ccc21,i,79µM*
C[C@@H]1[C@@H]2Cc3ccc(O)cc3[C@@]1(C)CCN2CCc1ccccc1,12%[239 µM],14%
COc1ccc2c3c([nH]c2c1)C(C)=NCC3,-8%,?
O=C1Nc2ccc(Cl)cc2C(c2ccccc2)=NC1O (centres undefined),?,3%
CCN(CC)C(=O)[C@@H]1C=C2c3cccc4[nH]cc(c34)C[C@H]2N(C)C1,11%,14%
C[C@@H](N)C(=O)c1ccccc1,19%[239 µM],7%
CC(=O)O[C@H]1C[C@H](O[C@H]2[C@@H](O)C[C@H](O[C@H]3[C@@H](O)C[C@H](O[C@H]4CC[C@@]5(C)[C@H](CC[C@@H]6[C@@H]5C[C@@H](O)[C@]5(C)[C@@H](C7=CC(=O)OC7)CC[C@]65O)C4)O[C@@H]3C)O[C@@H]2C)O[C@H](C)[C@H]1O[C@@H]1O[C@H](CO)[C@@H](O)[C@H](O)[C@H]1O,14%,-35%
CCCn1c(C)c(C(=O)c2cccc3ccccc23)c2ccccc21,20µM*,2%
[S]=[Sb](=[S])[S][Sb](=[S])=[S],23%,-4%
CN(C)CCCCCCN(C)C (tested in a mixture with another compound),3%,-10%
COc1ccc(CCN)cc1O,0%,-2%
CCC(=O)O[C@H]1[C@@H](N2CCCCC2)C[C@H]2[C@@H]3CC[C@H]4C[C@H](OC(C)=O)[C@@H](N5CCCCC5)C[C@]4(C)[C@H]3CC[C@@]21C,-14%,8%
O=C(O)COc1ccc(Cl)cc1Cl,-13%,29%
C=C[C@H]1CN2CC[C@H]1C[C@H]2[C@H](OC(=O)OCC)c1ccnc2ccc(OC)cc12,-10%,-18%
O=C1C[C@@H]2OCC=C3CN4CC[C@]56c7ccccc7N1[C@H]5[C@H]2[C@H]3C[C@H]46,-2%,2%
C[C@@H]1[C@H](O)[C@@H](C)C=CC=CCCC=CC=CC=CC=C[C@H](O[C@H]2O[C@@H](C)[C@H](O)[C@@H](N)[C@@H]2O)CC2O[C@](O)(C[C@@H](O)[C@H](O)CC[C@@H](O)C[C@@H](O)C[C@@H](O)CC(=O)O[C@H]1C)C[C@H](O)[C@H]2C(=O)O,17%,21%
NC(Cc1cc(O)c(O)cc1O)C(=O)O (centres undefined),13µM*,18%
N#CC(C#N)=Cc1cc(O)c(O)c(O)c1,89µM*!,-19%
CCOC(=O)/C=C(C)/C=C/C[C@@H](C)CCCC(C)C,-17%,-29%
Oc1c(Cl)c(Cl)c(Cl)c(Cl)c1Cl,14µM*,-64%
CC(=O)[C@@]1(O)CC[C@H]2[C@@H]3CCC4=CC(=O)CC[C@]4(C)C3(F)[C@@H](O)C[C@@]21C (some centres undefined),-5%,-1%
N#C/C(=C\c1ccc(O)c(O)c1)C(N)=S,?,-21%
NC(=O)[C@H](Cc1ccccc1)NC(=O)[C@H](Cc1c[nH]c2ccccc12)NC(=O)[C@@H]1CCCN1C(=O)[C@@H](N)Cc1ccc(O)cc1,4%[11.4 µM],-8%
SMILES,EPAC2 antag,EPAC1 agonist
O=C1CN=C(c2ccccc2)c2cc(Cl)ccc2N1CC1CC1,22µM*,-16%
Cc1ccc2c(c1)[C@]13CCCC[C@@H]1[C@H](C2)N(C)CC3,4%,20%
Cc1c(C(=O)c2cccc3ccccc23)c2cccc3c2n1[C@H](CN1CCOCC1)CO3,-23%,?
O=S(=O)(O)C(F)(F)C(F)(F)C(F)(F)C(F)(F)C(F)(F)C(F)(F)C(F)(F)C(F)(F)F,100µM*,-229%
CCCCCCC(C)(C)c1ccc([C@@H]2C[C@H](O)CC[C@@H]2CCCO)c(O)c1,28µM*,-53%
COc1ccc(OC)c(C[C@H](C)N)c1,13%[239 µM],17%
N[C@@H](CCl)C(=O)O,9%,-8%
Cl.Cl.Cl.Cl.Cl.Cl.N.N.N.N.NNNNN.NNNNN.O.O.[Ru].[Ru].[Ru],56µM*,-15%
CCCC[C@H]1C(=O)O[C@H](C)[C@H](NC(=O)c2cccc(NC=O)c2OC)C(=O)O[C@@H](C)[C@@H]1OC(=O)CC(C)C,?,-47%
O=C1OC2(c3cc(Br)c(O)cc3Oc3c2cc(Br)c(O)[c]3[Hg])c2ccccc21 (centres undefined),i,40µM*!
C[C@]12CC[C@H]3[C@@H](CCC4=CC(=O)CC[C@@]43C)[C@@H]1CC[C@@H]2OC(=O)CCc1ccccc1,-10%[239 µM],21%
CC(C)[C@H]1C(=O)N2CCC[C@H]2[C@]2(O)O[C@](NC(=O)[C@@H]3C[C@@H]4c5cccc6[nH]cc(c56)C[C@H]4N(C)C3)(C(C)C)C(=O)N12,5%,1%
CN[C@]1(c2ccccc2Cl)CCCCC1=O,-7%,6%
CCC/C=C/C=C/C(=O)O[C@H]1/C(=C/C(=O)OC)C[C@H]2C[C@H]([C@@H](C)O)OC(=O)C[C@H](O)C[C@@H]3C[C@H](OC(C)=O)C(C)(C)[C@](O)(C[C@@H]4C/C(=C/C(=O)OC)C[C@H](/C=C/C(C)(C)[C@]1(O)O2)O4)O3,-29%,-78%
O=c1[nH]cc(N(CCCl)CCCl)c(=O)[nH]1,71µM*,-6%
O=C(O)c1ccccc1-c1c2cc(Br)c(=O)cc-2oc2[c]([Hg])c(O)c(Br)cc12,i,?
NCCc1cc(O)c(O)cc1O,-10%,112µM*
